Test results from PubChem BioAssay (Tox21).
“And” between values parts separate entries of the source, which are not always exact repeats. Identical values can stand only once. Inconclusive results are not listed. Some compounds were tested as several samples or in several runs, with calls that do not always agree. The source made the active and inactive calls. Unless noted, calls follow the shape of the dose curve; as a rule, active = well fitted cell-killing curve with a large enough effect in the repeat runs; inconclusive = weak or mixed curves; inactive = no such curve, though single readings can be large or run the other way.

tested on: not listed separately; test: qHTS assay for identifying genotoxic compounds that show differential cytotoxicity against isogenic chicken DT40 cell lines with known DNA damage response pathways - Rad54/Ku70 mutant cell line (AID 743015); conditions: DT40 Rad54/Ku70 mutant viability, CellTiter-Glo, 40 h; series mostly up to 66.8 µM; activity change, negative = cytotoxicity: at the top concentration; also: nearly all actives have a fitted effect of over 60% in size
% is scaled to controls: 0 for no effect and ±100 for the full control effect; potency is read from the fitted curve at half-maximal effect.

| Compound | Potency | activity change, negative = cytotoxicity |
| --- | --- | --- |
| Cc1ncc(C[n+]2csc(CCO)c2C)c(N)n1 | inactive |  |
| C=CCSSCC=C |  | -1.89% (inactive) |
| CCCCC(CC)COC(=O)c1c(Br)c(Br)c(Br)c(Br)c1C(=O)OCC(CC)CCCC (stereo not given) |  | 5.36% (inactive) |
| CCCC1CCCCN1 (stereo not given) |  | 0.437% (inactive) |
| CCCC(C)(COC(N)=O)COC(=O)NC(C)C (stereo not given) |  | -1.47% (inactive) |
| C#C[C@]1(O)CC[C@H]2[C@@H]3CCC4=CC(=O)CCC4=C3C=C[C@@]21CC | 13.3 µM (active) |  |
| O=C(Cc1ccccc1)OCCc1ccccc1 | 61.1 µM (active) |  |
| O=C(NC(=O)c1cc(F)c(F)cc1Cl)Nc1cc(F)ccc1N1CCC(C(=O)O)CC1 |  | 1.72% (inactive) |
| FC(Cl)(Cl)C(F)(Cl)Cl |  | 7.72% [at 95.1 µM] (inactive) |
| CC(=O)NNc1ccccc1 | 1.71 µM (active) |  |
| CCN(C(C)=O)c1cccc(-c2ccnc3c(C#N)cnn23)c1 |  | 2.36% (inactive) |
| OCCCl |  | 3.33% (inactive) |
| CCc1cnc(C2=NC(C)(C(C)C)C(=O)N2)c(C(=O)O)c1 (stereo not given) | inactive |  |
| O=C(CCl)CCl | inactive and 686 nM (active) |  |
| O=P(OCC(Br)CBr)(OCC(Br)CBr)OCC(Br)CBr (stereo not given) | 25.9 µM (active) |  |
| SCc1ccccc1 |  | -6.48% [at 95.1 µM] (inactive) |
| O=C(O)C(F)(F)C(F)(F)C(F)(F)C(F)(F)C(F)(F)C(F)(F)C(F)(F)C(F)(F)F |  | -22.4% (inactive) |
| CC[N+]1(CCOC(=O)C(O)(c2ccccc2)c2ccccc2)CCCCC1 |  | 15.8% (inactive) |
| Clc1ccccc1 |  | 8.06% (inactive) |
| CC(C)(C)NCC(O)c1cc(Cl)c(N)c(C(F)(F)F)c1 (stereo not given) |  | 5.81% (inactive) |
| CCC[N+](CCC)(CCC)CCC |  | -7.97% (inactive) |
| O=C(O)c1cc(I)cc(I)c1I |  | 12.2% [at 95.1 µM] (inactive) |
| CCCCC#N |  | -1.88% (inactive) |
| CCCCCCCCCCCCN(C)C |  | 0.166% (inactive) |
| CC(C)c1ccc(OP(=O)(Oc2ccc(C(C)C)cc2)Oc2ccc(C(C)C)cc2)cc1 | 69.1 µM (active) and 54.5 µM (active) and 21.7 µM (active) |  |
| CCCCCCCCP(=O)(O)O |  | -1.78% (inactive) |
| [Cl-].[Cl-].[Hg+2] | 1.68 µM (active) and 1.36 µM (active) and 217 nM (active) |  |
| C[Si](Cn1cncn1)(c1ccc(F)cc1)c1ccc(F)cc1 | 8.92 µM (active) and 9.69 µM (active) |  |
| CCCCNC(=O)OCC#CI | 2.72 µM (active) and 969 nM (active) |  |
| C[C@]12CC[C@H]3[C@@H](CCC4=CC(=O)CC[C@@H]43)[C@@H]1CC[C@@H]2OC(=O)CCc1ccccc1 |  | 3.4% (inactive) |

tested on: not listed separately; test: qHTS assay to identify small molecule antagonists of the androgen receptor (AR) signaling pathway - cell viability counter screen (AID 743033; also: nearly all actives have a fitted effect of over 45% in size); conditions: AR-bla HEK293 viability, CellTiter-Glo luminescence, 16 h; series mostly up to 58.5 µM; activity change, negative = cytotoxicity: at the top concentration

| Compound | Potency | activity change, negative = cytotoxicity |
| --- | --- | --- |
| Cc1ncc(C[n+]2csc(CCO)c2C)c(N)n1 | inactive |  |
| C=CCSSCC=C |  | 7.7% (inactive) |
| CCCCC(CC)COC(=O)c1c(Br)c(Br)c(Br)c(Br)c1C(=O)OCC(CC)CCCC (stereo not given) |  | -1.83% (inactive) |
| CCOc1cccc(C2(N3CCN(c4ccccc4)CC3)CCC(C)CC2)c1 (stereo not given) |  | 3.64% (inactive) |
| CCCC(C)(COC(N)=O)COC(=O)NC(C)C (stereo not given) | inactive |  |
| C#C[C@]1(O)CC[C@H]2[C@@H]3CCC4=CC(=O)CCC4=C3C=C[C@@]21CC |  | 1.36% (inactive) |
| C=C(C)C(=O)OCCCCOC(=O)C(=C)C |  | -21.6% (inactive) |
| O=C(Cc1ccccc1)OCCc1ccccc1 |  | 8.48% (inactive) |
| O=C(NC(=O)c1cc(F)c(F)cc1Cl)Nc1cc(F)ccc1N1CCC(C(=O)O)CC1 |  | 1.24% (inactive) |
| FC(Cl)(Cl)C(F)(Cl)Cl |  | 0.576% [at 78.9 µM] (inactive) |
| CCN(C(C)=O)c1cccc(-c2ccnc3c(C#N)cnn23)c1 |  | 1.63% (inactive) |
| OCCCl |  | 0.119% (inactive) |
| CCc1cnc(C2=NC(C)(C(C)C)C(=O)N2)c(C(=O)O)c1 (stereo not given) | inactive |  |
| O=C(CCl)CCl |  | -14.7% [at 78.9 µM] (inactive) |
| CCOP(=S)(OCC)Oc1ccc(S(C)=O)cc1 (stereo not given) |  | 5.35% (inactive) |
| SCc1ccccc1 |  | 2.3% [at 78.9 µM] (inactive) |

| Compound | Potency | activity change, negative = cytotoxicity |
| --- | --- | --- |
| O=C(O)C(F)(F)C(F)(F)C(F)(F)C(F)(F)C(F)(F)C(F)(F)C(F)(F)C(F)(F)F |  | 6.01% (inactive) |
| CC[N+]1(CCOC(=O)C(O)(c2ccccc2)c2ccccc2)CCCCC1 |  | 4.53% (inactive) |
| Clc1ccccc1 |  | -0.394% (inactive) |
| CC(C)(C)NCC(O)c1cc(Cl)c(N)c(C(F)(F)F)c1 (stereo not given) |  | 3.1% (inactive) |
| CCC[N+](CCC)(CCC)CCC |  | 5.55% (inactive) |
| CNC(=O)Oc1cccc(N=CN(C)C)c1 |  | -0.866% (inactive) |
| O=C(O)c1cc(I)cc(I)c1I |  | 7.93% [at 78.9 µM] (inactive) |
| O=C(O)CCCOc1ccc(Cl)cc1Cl | inactive |  |
| CCCCC#N |  | 3.65% (inactive) |
| CC1(C)CC(=O)CC(C)(C)N1[O] |  | 4.94% (inactive) |
| CC(C)c1ccc(OP(=O)(Oc2ccc(C(C)C)cc2)Oc2ccc(C(C)C)cc2)cc1 | inactive |  |
| CCCCCCCCP(=O)(O)O |  | 7.03% (inactive) |
| [Cl-].[Cl-].[Hg+2] | 9.52 µM (active) and 1.54 µM (active) and 9.77 µM (active) |  |
| C[Si](Cn1cncn1)(c1ccc(F)cc1)c1ccc(F)cc1 | 14.3 µM (active) |  |
| CCCCNC(=O)OCC#CI | 12.2 µM (active) and 19.5 µM (active) |  |
| C[C@]12CC[C@H]3[C@@H](CCC4=CC(=O)CC[C@@H]43)[C@@H]1CC[C@@H]2OC(=O)CCc1ccccc1 |  | 5.26% (inactive) |

molecular target: Androgen receptor (Homo sapiens) (UniProt P10275); test: qHTS assay to identify small molecule antagonists of the androgen receptor (AR) signaling pathway (AID 743035; active = well fitted inhibition curve with a large enough effect in the signal ratio in the repeat runs, not every such curve was filed as active; the % refers to the signal ratio); conditions: HEK293 AR-UAS-bla, R1881-stimulated, beta-lactamase FRET, 16 h; series mostly up to 58.5 µM; activity change, negative = inhibition: at the top concentration
Sequence (P10275 whole entry, looked up): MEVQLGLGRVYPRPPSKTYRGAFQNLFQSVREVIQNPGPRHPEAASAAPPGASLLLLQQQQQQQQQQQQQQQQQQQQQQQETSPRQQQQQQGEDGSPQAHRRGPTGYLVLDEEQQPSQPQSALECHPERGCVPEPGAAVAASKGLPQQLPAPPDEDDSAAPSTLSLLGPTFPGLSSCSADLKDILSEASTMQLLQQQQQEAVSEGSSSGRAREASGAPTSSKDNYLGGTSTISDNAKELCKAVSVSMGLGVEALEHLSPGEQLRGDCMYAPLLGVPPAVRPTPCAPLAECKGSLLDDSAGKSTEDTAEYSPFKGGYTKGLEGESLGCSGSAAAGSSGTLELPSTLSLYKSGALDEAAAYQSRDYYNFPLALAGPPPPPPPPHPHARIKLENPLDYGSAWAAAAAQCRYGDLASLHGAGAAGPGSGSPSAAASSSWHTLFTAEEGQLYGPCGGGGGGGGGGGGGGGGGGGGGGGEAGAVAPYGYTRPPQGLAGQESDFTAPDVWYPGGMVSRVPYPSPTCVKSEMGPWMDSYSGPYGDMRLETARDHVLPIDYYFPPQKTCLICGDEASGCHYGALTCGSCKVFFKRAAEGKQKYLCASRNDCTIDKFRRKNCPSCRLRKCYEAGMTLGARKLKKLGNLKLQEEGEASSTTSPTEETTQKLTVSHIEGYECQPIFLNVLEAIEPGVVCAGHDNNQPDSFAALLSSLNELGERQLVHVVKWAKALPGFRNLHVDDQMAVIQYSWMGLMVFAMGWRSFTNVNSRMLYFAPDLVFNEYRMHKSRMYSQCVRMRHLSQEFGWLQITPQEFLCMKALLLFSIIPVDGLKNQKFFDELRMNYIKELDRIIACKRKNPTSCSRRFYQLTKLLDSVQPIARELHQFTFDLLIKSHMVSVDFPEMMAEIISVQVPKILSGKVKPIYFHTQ
In short: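 Antagonism is scored as loss of R1881-driven beta-lactamase reporter expression in HEK293 cells carrying the reporter under a UAS element, after 16 h co-treatment at 37C and a 2 h room-temperature FRET substrate read.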

| Compound | activity change, negative = inhibition | Potency |
| --- | --- | --- |
| CC(=O)NNc1ccccc1 | -4.59% (inactive) |  |
| O=P(OCC(Br)CBr)(OCC(Br)CBr)OCC(Br)CBr (stereo not given) |  | 14 µM (active) |
| CC(C)(C)NCC(O)c1cc(Cl)c(N)c(C(F)(F)F)c1 (stereo not given) | -2.02% (inactive) |  |
